TROY NFkB inh: inhibitors of TROY-driven NF-kB signaling, primary screen, Q293 LMP1-TROYcd cells, NF-kB luciferase, uHTS. actives 0.98% (n = 360,000). Q293 LMP1-TROYcd NF-kB luciferase reporter, 4 h. AID 1347056, 2019. inhibition, % at 10 µM;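 active = compounds whose plate-normalised and pattern-corrected inhibition of the luciferase reporter signal at the single screening dose is 50% or more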
HSP90 inh: HSP90 inhibitors, primary screen, cell lysate, luminescence. Heat shock protein HSP 90 (rabbit reticulocyte lysate; luciferase refolding). Rabbit reticulocyte lysate, luciferase refolding luminescence, 3 h. inhibition, % at 5.6 µM. actives 0.91% (n = 290,000);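 active = inhibition above the screen-wide mean plus 3 SD, computed separately per campaign, cut at about 16% in these data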;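 note: 0% = DMSO wells and 100% = 60 µM geldanamycin wells; inhibitors lower the luminescence because luciferase stays unfolded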
TWEAK-Fn14 inh: inhibitors of TWEAK-Fn14 signaling, primary screen, luciferase reporter cells, uHTS | TWEAK-stimulated Fn14 reporter cells, luciferase luminescence, 8 h | inhibition, % at 10 µM | actives 2% (n = 360,000) | AID 1159606, 2016; in the data active = inhibition above about 50%
EBV LMP1 NFkB: EBV LMP1-driven NF-kappaB luciferase reporter inhibitors, primary screen, cell-based, luminescence, single point | LMP1-induced NF-kappaB luciferase reporter cells | inhibition, % at 12.5 µM | actives 0.69% (n = 350,000) | AID 504558, 2011; in the data active = inhibition above about 41%;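 note: 0% = neutral control wells and 100% = reference inhibitor control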
aDG glyco act: activators of alpha-DG glycosylation, primary screen, uHTS, Pro5-aDG cells, AlphaScreen | activation, % at 10 µM | alpha-DG glycosylation AlphaScreen (IIH6); 0% Pro5, 100% B10-LARGE cell signal | actives 0.22% (n = 360,000) | AID 624168, 2012;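 active = activation of at least 8% versus controls, or a plate z-score of at least 8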;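 note: Pro5 are CHO cells carrying HIG-tagged alpha-DG that lacks glycosylation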
LGR2 inh: inhibitors of bursicon-induced LGR2 CRE-luciferase signal, primary screen, cell-based, HEK293, CRE-luciferase reporter, bursicon stimulation; inhibition, % at 9.99 µM; AID 720647, 2013; actives 0.35% (n = 380,000); bursicon-stimulated, 4 h;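 active = drop in luminescence signal, shown as inhibition above about 50% in the replicate tests, limit read from the data, passing the limit was not always enough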;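 note: agonist challenge used bursicon conditioned medium at about half maximal strength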
* hit, by the source's call. In the library only some 2.6% were active in any assay of this set; here they are far more common.

How did NC(=O)CSc1nnc2sc3ccccc3n12 do in these assays?
HSP90 inh: -1; TWEAK-Fn14 inh: 85*; EBV LMP1 NFkB: 1; aDG glyco act: 0

How did COc1ccc(/C=C/C(=O)Nc2ccc(OC)nc2)cc1 do in these assays?
TROY NFkB inh: -39; HSP90 inh: 2; TWEAK-Fn14 inh: 13; EBV LMP1 NFkB: -14; aDG glyco act: 0; LGR2 inh: -29

Results for C[C@@H]1CN([C@@H](C)CO)C(=O)c2cc(NC(=O)C3CC3)ccc2O[C@@H]1CN(C)S(=O)(=O)c1ccc(F)cc1 ?
LGR2 inh: -7

How did COc1cc(/C=C/c2ccc3cccc(O)c3n2)cc(OC)c1OC do in these assays?
TROY NFkB inh: -46; HSP90 inh: -1; TWEAK-Fn14 inh: -46; EBV LMP1 NFkB: -4; aDG glyco act: 0; LGR2 inh: -58

What do the screens show for `Fc1ccc(-c2nc3ccccc3c3nc4ccccc4n23)cc1`?
TROY NFkB inh: 28; HSP90 inh: -7; TWEAK-Fn14 inh: 58*; EBV LMP1 NFkB: 3; aDG glyco act: 0

What do the screens show for `C=CCn1c(CSCc2ccc(C)cc2)nnc1SCC(=O)NCc1ccccc1`?
HSP90 inh: 1; TWEAK-Fn14 inh: 74*; EBV LMP1 NFkB: -2; aDG glyco act: 0; LGR2 inh: -17

How did CC(C)c1nnc(NC(=O)c2nc(S(=O)(=O)Cc3ccccc3)ncc2Cl)s1 do in these assays?
TROY NFkB inh: 32; HSP90 inh: 8; TWEAK-Fn14 inh: 94*; EBV LMP1 NFkB: 11; aDG glyco act: 5; LGR2 inh: 7

What do the screens show for `O=C(Nc1ncnc2c1C(c1ccccc1)c1c(ccc3ccccc13)O2)c1ccccc1` (stereo not drawn)?
TROY NFkB inh: 13; TWEAK-Fn14 inh: 54*; EBV LMP1 NFkB: -3; aDG glyco act: 1; LGR2 inh: 1

How did COc1cccc(/C=C2\SC(=S)N(CCC(=O)NCCc3ccc(O)cc3)C2=O)c1 do in these assays?
TROY NFkB inh: 5; HSP90 inh: -1; TWEAK-Fn14 inh: -5; EBV LMP1 NFkB: 41*; aDG glyco act: 0; LGR2 inh: 4

How did CC1=NN(c2ccccc2)C(=O)/C1=C\c1ccc(Oc2ccc([N+](=O)[O-])cc2[N+](=O)[O-])cc1 do in these assays?
TROY NFkB inh: 40; HSP90 inh: 16*; TWEAK-Fn14 inh: 5; EBV LMP1 NFkB: 3; aDG glyco act: 0; LGR2 inh: 17

Results for S=C(NCC1CCCO1)N1CCN(c2cccc(Cl)c2)CC1 (stereo not drawn) ?
TROY NFkB inh: -11; HSP90 inh: 2; TWEAK-Fn14 inh: -29; EBV LMP1 NFkB: 9; aDG glyco act: 0; LGR2 inh: -5

Results for C[C@H]1CN([C@@H](C)CO)C(=O)c2cc(Br)cnc2O[C@@H]1CN(C)C(=O)C1CC1 ?
LGR2 inh: 6

What do the screens show for `Cc1cc(C)c(NC(=O)c2ccc3c(c2)NC(=O)C(C)S3)c(C)c1` (stereo not drawn)?
TROY NFkB inh: -1; TWEAK-Fn14 inh: 13; EBV LMP1 NFkB: 0; aDG glyco act: 0; LGR2 inh: -11

Results for CO[C@@H]1CN(C)C(=O)c2cc(NC(=O)c3ccccc3)ccc2OC[C@H](C)NC[C@@H]1C ?
LGR2 inh: 7

How did COc1ccc(S(=O)(=O)N(C)C[C@@H]2Oc3c(NS(=O)(=O)c4ccc(Cl)cc4)cccc3C(=O)N([C@H](C)CO)C[C@H]2C)cc1 do in these assays?
LGR2 inh: 12

What do the screens show for `CC(=O)c1c[nH]c(C(=O)Nc2ccc(N3CCCCCC3)cc2)c1`?
TROY NFkB inh: 22; TWEAK-Fn14 inh: 69*; EBV LMP1 NFkB: 7; aDG glyco act: 0; LGR2 inh: -32

What do the screens show for `O=C(C1CCN(c2nnc(N3CCCC3=O)s2)CC1)N1CCN(Cc2ccc3c(c2)OCO3)CC1`?
TROY NFkB inh: -13; HSP90 inh: 33*; TWEAK-Fn14 inh: -8; EBV LMP1 NFkB: 5; aDG glyco act: 0

How did O=C(CNC(=O)c1ccco1)Nc1ccc2c(c1)OCCO2 do in these assays?
TROY NFkB inh: 71*; TWEAK-Fn14 inh: 86*; EBV LMP1 NFkB: 32; aDG glyco act: 0; LGR2 inh: 22

How did Cn1cccc1Cc1nnc(SCC(=O)N2CCc3ccccc32)n1CCc1ccccc1 do in these assays?
TROY NFkB inh: 2; HSP90 inh: 22*; TWEAK-Fn14 inh: 25; EBV LMP1 NFkB: -6; aDG glyco act: 0; LGR2 inh: 13

How did O=C(C[C@@H]1CC[C@@H]2[C@H](COC[C@@H](O)CN2C(=O)Nc2ccccc2)O1)NCc1ccccc1F do in these assays?
LGR2 inh: -9

Results for COCC(=O)Nc1ccc2c(c1)C(=O)N(C)C[C@H](OC)[C@H](C)CN(C(=O)NC(C)C)[C@H](C)CO2 ?
LGR2 inh: -1

Results for C/C=C/c1ccc([C@@H]2[C@@H](CO)N(CCC(F)(F)F)C23CN(C(C)=O)C3)cc1 ?
LGR2 inh: 5

What do the screens show for `COc1ccc(CS(=O)(=O)/C(Cl)=C(/Cl)C(=O)Nc2ccc(OC)nc2)cc1`?
TROY NFkB inh: 80*; HSP90 inh: 6; TWEAK-Fn14 inh: 99*; EBV LMP1 NFkB: 91*; aDG glyco act: -1

How did Cc1ccccc1S(=O)(=O)N1CC[C@@H]2[C@@H](CO)Nc3ccc(C#Cc4ccccc4)cc3[C@@H]21 do in these assays?
LGR2 inh: -19

What do the screens show for `CCN(CC)S(=O)(=O)c1ccc(/C=C/C(=O)Nc2ccc(Br)cc2F)cc1`?
TROY NFkB inh: 48; HSP90 inh: -1; TWEAK-Fn14 inh: 74*; EBV LMP1 NFkB: 32; aDG glyco act: 3; LGR2 inh: 22

What do the screens show for `CSc1nsc(N/N=C/c2ccc3c(c2)OCO3)c1C#N`?
TROY NFkB inh: -48; HSP90 inh: 1; TWEAK-Fn14 inh: -52; EBV LMP1 NFkB: -65; aDG glyco act: 0; LGR2 inh: -58

Results for CCC(C(=O)NC(C)CCc1ccco1)n1nc(C)n2c(cc3occc32)c1=O (stereo not drawn) ?
TROY NFkB inh: 9; HSP90 inh: 2; TWEAK-Fn14 inh: 7; EBV LMP1 NFkB: 15; aDG glyco act: 0
